# Experimental data from PubChem BioAssay (NCATS).
# Inconclusive results are not listed. The source made the active and inactive calls. The call rests on the fitted dose curve; tested in HEK293 reporter line.
# Assay: qHTS for Inhibitors of the Functional Ribonucleoprotein Complex (vRNP) of Lassa (LASV) Arenavirus: Viability assay - alamar blue signal for LASV Primary Screen (AID 1347083)
# Conditions: cell viability, alamar blue fluorescence (LASV minigenome counter-screen); series mostly up to 57.5 µM
# Further: nearly all actives have a fitted effect of over 80% in size.
# Potency means the concentration at half of the fitted maximal effect.
row,Structure (SMILES),Potency
1,NCc1cc(=O)[nH]o1,inactive
2,c1cc2c(cc1[C@H]1OC[C@H]3[C@H]1CO[C@H]3c1ccc3c(c1)OCO3)OCO2,inactive
3,CC(=O)O[C@@]12CO[C@H]1C[C@H](O)[C@@]1(C)C(=O)[C@H](O)C3=C(C)[C@@H](O)C[C@@](O)([C@@H](OC(=O)c4ccccc4)[C@@H]21)C3(C)C,13.7 µM (active)
4,N#C[C@H](O[C@@H]1O[C@H](CO[C@@H]2O[C@H](CO)[C@H](O)[C@H](O)[C@H]2O)[C@H](O)[C@H](O)[C@H]1O)c1ccccc1,19.3 µM (active)
5,CC=C(C)C(=O)N[C@@H](c1ccccc1)[C@@H](O)C(=O)O[C@H]1C[C@@]2(O)[C@@H](OC(=O)c3ccccc3)[C@@H]3[C@]4(OC(C)=O)CO[C@@H]4C[C@H](O)[C@@]3(C)C(=O)[C@H](OC(C)=O)C(=C1C)C2(C)C,0.0034 µM (active)
6,COc1nn(CSP(=S)(OC)OC)c(=O)s1,inactive
7,O=C(N[C@@H](COc1ccc2[nH]c(=O)[nH]c2c1)c1ccccc1)c1cccn(Cc2ccc(F)c(F)c2)c1=O,inactive
8,NC(CP(=O)(O)O)C(=O)O (centres undefined),inactive
9,CO/C=C(/C(=O)OC)c1ccccc1Oc1cc(Oc2ccccc2C#N)ncn1,22.4 µM (active)
10,N=c1c2c(-c3ccccc3)c(-c3ccccc3)n(Cc3ccccc3)c2ncn1C1CCC(O)CC1 (centres undefined),1.09 µM (active)
11,CC(=Cc1csc(C)n1)[C@@H]1C[C@H]2O[C@]2(C)CCC[C@H](C)[C@@H](O)[C@@H](C)C(=O)C(C)(C)[C@@H](O)CC(=O)O1,inactive
12,CC[C@@H]1[C@@H](C)O[C@@](O)([C@@H](C)[C@H](O)[C@H](C)[C@H]2OC(=O)C=CC=C[C@@H](C)[C@@H]([C@@H](C)[C@@H](O)[C@H](C)[C@@]3(O)C[C@H](O[C@H]4C[C@H](O)[C@H](O)[C@H](C)O4)[C@H](CC)[C@@H](C)O3)OC(=O)C=CC=C[C@@H]2C)C[C@H]1O[C@H]1C[C@H](O)[C@H](O)[C@H](C)O1,43.2 µM (active)
13,Cc1ccccc1-n1c(Cn2cnc3c(N)ncnc32)nc2cccc(C)c2c1=O,1.53 µM (active)
14,CCOC(=O)Nc1ccc(NCc2ccc(F)cc2)cc1N,5.44 µM (active)
15,COc1cc(C(O)CN)ccc1O (centres undefined),inactive
16,O=S(=O)(F)Cc1ccccc1,1.53 µM (active)
17,CC(C)[C@]12O[C@@H]1[C@@H]1O[C@]13[C@]1(O[C@H]1C[C@@H]1C4=C(CC[C@@]13C)C(=O)OC4)[C@H]2O,inactive
18,O=C(Oc1ccc([N+](=O)[O-])cc1)N1CCN(Cc2cccc(Oc3ccccc3)c2)CC1,24.3 µM (active)
19,Clc1ccccc1C(c1ccccc1)(c1ccccc1)n1cccn1,inactive
20,CC1=C(O)C(=O)C=C2C1=CC=C1[C@@]2(C)CC[C@@]2(C)[C@@H]3C[C@](C)(C(=O)O)CC[C@]3(C)CC[C@]12C,19.3 µM (active)
21,COc1cc([C@@H]2c3cc4c(cc3[C@@H](O)C3COC(=O)C32)OCO4)cc(OC)c1O (some centres undefined),0.0863 µM (active)
22,CC=C(C)C(=O)O[C@H]1C(C)=C2[C@@H]3OC(=O)[C@@](C)(O)[C@@]3(O)[C@@H](OC(=O)CCC)C[C@](C)(OC(C)=O)[C@@H]2[C@@H]1OC(=O)CCCCCCC,0.769 µM (active)
23,CC(C)(O)C=CC(=O)[C@](C)(O)[C@H]1[C@H](O)C[C@]2(C)[C@@H]3CC=C4[C@@H](C=C(O)C(=O)C4(C)C)[C@]3(C)C(=O)C[C@@]12C,3.06 µM (active)
24,CCOC(=O)c1c(C(C#N)=CN)c2ccc(Cl)c(Cl)c2n1C,10.9 µM (active)

# Assay: qHTS for Inhibitors of the Functional Ribonucleoprotein Complex (vRNP) of Lymphocytic Choriomeningitis Arenaviruses (LCMV): Viability assay - alamar blue signal for LCMV Primary Screen (AID 1347085)
# Conditions: alamar blue viability counter-screen, LCMV vRNP screen cells; series mostly up to 57.5 µM
row,Structure (SMILES),Potency
1,C[C@]12CC[C@H]3[C@@H](CCC4=CC(=O)CC[C@@]43C)[C@H]1CC[C@H]2OC(=O)CCC1CCCC1,6.11 µM (active)
2,NCc1cc(=O)[nH]o1,inactive
3,c1cc2c(cc1[C@H]1OC[C@H]3[C@H]1CO[C@H]3c1ccc3c(c1)OCO3)OCO2,inactive
4,CC(=O)O[C@@]12CO[C@H]1C[C@H](O)[C@@]1(C)C(=O)[C@H](O)C3=C(C)[C@@H](O)C[C@@](O)([C@@H](OC(=O)c4ccccc4)[C@@H]21)C3(C)C,21.7 µM (active)
5,C[C@@H]1CC[C@@]2(OC1)O[C@H]1C[C@H]3[C@@H]4CC=C5C[C@@H](O[C@@H]6O[C@H](CO)[C@@H](O[C@@H]7O[C@@H](C)[C@H](O)[C@@H](O)[C@@H]7O)[C@H](O)[C@@H]6O[C@@H]6O[C@@H](C)[C@H](O)[C@@H](O)[C@@H]6O)CC[C@]5(C)[C@@H]4CC[C@]3(C)[C@@H]1[C@H]2C,inactive
6,N#C[C@H](O[C@@H]1O[C@H](CO[C@@H]2O[C@H](CO)[C@H](O)[C@H](O)[C@H]2O)[C@H](O)[C@H](O)[C@H]1O)c1ccccc1,38.5 µM (active)
7,CC(N[C@H]1C[C@H]1c1ccccc1)c1ccc2c(c1)OCCO2 (some centres undefined),inactive
8,COc1nn(CSP(=S)(OC)OC)c(=O)s1,inactive
9,O=C(N[C@@H](COc1ccc2[nH]c(=O)[nH]c2c1)c1ccccc1)c1cccn(Cc2ccc(F)c(F)c2)c1=O,inactive
10,CC(=O)Nc1ccc(OC[C@](C)(O)C(=O)Nc2ccc([N+](=O)[O-])c(C(F)(F)F)c2)cc1,10.9 µM (active)
11,CC(C)[C@H]1C(=O)N[C@H](CO)Cc2c[nH]c3cccc(c23)N1C,10.9 µM (active)
12,NC(CP(=O)(O)O)C(=O)O (centres undefined),inactive
13,C[C@@]12OC(=O)[C@]1([C@@H](O)[C@@H]1C=CCCC1)NC(=O)[C@H]2CCCl,24.3 µM (active)
14,O=C(Nc1ccncc1)C(=O)c1cn(Cc2ccc(Cl)cc2)c2ccccc12,0.0544 µM (active)
15,N=c1c2c(-c3ccccc3)c(-c3ccccc3)n(Cc3ccccc3)c2ncn1C1CCC(O)CC1 (centres undefined),0.544 µM (active)
16,CC(=Cc1csc(C)n1)[C@@H]1C[C@H]2O[C@]2(C)CCC[C@H](C)[C@@H](O)[C@@H](C)C(=O)C(C)(C)[C@@H](O)CC(=O)O1,inactive
17,CC[C@@H]1[C@@H](C)O[C@@](O)([C@@H](C)[C@H](O)[C@H](C)[C@H]2OC(=O)C=CC=C[C@@H](C)[C@@H]([C@@H](C)[C@@H](O)[C@H](C)[C@@]3(O)C[C@H](O[C@H]4C[C@H](O)[C@H](O)[C@H](C)O4)[C@H](CC)[C@@H](C)O3)OC(=O)C=CC=C[C@@H]2C)C[C@H]1O[C@H]1C[C@H](O)[C@H](O)[C@H](C)O1,38.5 µM (active)
18,Cc1ccccc1-n1c(Cn2cnc3c(N)ncnc32)nc2cccc(C)c2c1=O,1.93 µM (active)
19,CCOC(=O)Nc1ccc(NCc2ccc(F)cc2)cc1N,1.37 µM (active)
20,COc1cc(C(O)CN)ccc1O (centres undefined),inactive
21,COc1ccc2c(c1)[C@]13CCCCC1C(C2)N(C)CC3 (some centres undefined),inactive
22,CC(C)[C@]12O[C@@H]1[C@@H]1O[C@]13[C@]1(O[C@H]1C[C@@H]1C4=C(CC[C@@]13C)C(=O)OC4)[C@H]2O,inactive
23,Clc1ccccc1C(c1ccccc1)(c1ccccc1)n1cccn1,inactive
24,COc1cc([C@@H]2c3cc4c(cc3[C@@H](O)C3COC(=O)C32)OCO4)cc(OC)c1O (some centres undefined),0.172 µM (active)
25,CC(C)(O)C=CC(=O)[C@](C)(O)[C@H]1[C@H](O)C[C@]2(C)[C@@H]3CC=C4[C@@H](C=C(O)C(=O)C4(C)C)[C@]3(C)C(=O)C[C@@]12C,9.68 µM (active)
